Molecules are shown by their SMILES. The source made the active and inactive calls.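 The calls were made as follows: active = mean z-score across replicates of 1.96 or higher in either the MELAS or the Rieske mutant cell line; inactive = the rest.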

A short description of the test: MELAS cybrid and Rieske KO viability enhancers – cell-based, MELAS cybrids, Rieske KO mouse fibroblasts, CellTiter-Glo, primary screen (AID 1508586).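 Also: test concentration not given here; z relative to plate mean and SD of compound and empty wells.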 To be noted: MELAS cybrid survival, low glucose, CellTiter-Glo 48 h; stronger effect = higher value. (In general: Cellular ATP, detected with luciferase, serves as a proxy for viable cell number.)
As to `Cc1ccc(C(C)CCN2CCC3(CC2)C(=O)N(C(C)C)C(=O)N3CCC(C)C)o1` (stereo unspecified), the z-score is -0.199 (inactive).
For `O=C([C@@H]1C[C@H](CN2CCOCC2)CN(Cc2ccccc2)C1)N1CCCC1`, the z-score is 0.0951 (inactive).
Turning to `COC(=O)c1c(NC(=O)c2ccco2)c2cc(NC3CCOCC3)cnc2n1C`, the z-score was -0.622 (inactive).
Regarding `Cc1c(CN2CCc3c(c(C(=O)NC4CCCC4)nn3CC(C)C)C2)c(=O)n(-c2ccccc2)n1C`, the z-score was -0.389 (inactive).
`CC(C)CCNc1cc(C(=O)NCCCn2ccnc2)cc(S(=O)(=O)N2CCCC2)c1`: the z-score is 0.646 (inactive).
Turning to `CC(C)CNC(=O)[C@@H]1C[C@H](CN2CCOCC2)CN(Cc2ccccc2)C1`, the z-score is 0.428 (inactive).
For the compound `C[C@H]1NC(=O)[C@H]2CN(C(=O)Oc3ccc(Cl)cc3)CCN2C1=O`, the z-score is -0.514 (inactive).
Turning to `COC1CN(Cc2cn(C)c3ccccc23)CC(=O)N(Cc2ccccc2)C1` (stereo unspecified), the z-score was -0.128 (inactive).
Consider `COc1ccc(-c2[nH]ncc2CN2CCC3(CC2)C(=O)N(C(C)C)C(=O)N3CCC(C)C)cc1`, for which the z-score was 0.0083 (inactive).
With `CCn1nc(C(=O)N(C)Cc2ccco2)c2c1CCC(N(C)Cc1ccon1)C2` (stereo unspecified), the z-score is -0.655 (inactive).
`C=CCn1nc(C(=O)N2CCSCC2)c2c1CCC(NCCCSC)C2` (stereo unspecified): the z-score was -0.0452 (inactive).
As to `Cc1csc(-c2cc(C(=O)NCCCN3CCOCC3)cc(S(=O)(=O)N3CCOCC3)c2)c1`, the z-score is -0.167 (inactive).
As to `COCc1ccc(CN2CCC3(CC2)C(=O)N(C2Cc4ccccc4C2)C(=O)N3CC(C)C)o1`, the z-score was -0.309 (inactive).
The figure for `COc1ccc(-c2cc3c(n(C)c2=O)CCN(C2CCSC2)C3)c2ccc(C)nc12` (stereo unspecified) is -0.852 (inactive); for `CCc1nc(Cn2c3c(cc(-c4ccccc4C)c2=O)CN(Cc2ccc(O)c(Cl)c2)CC3)no1` it is -0.286 (inactive); for `CCn1cc(CN2CCN3C(=O)[C@@H]4C[C@@H](O)CN4C(=O)[C@H]3C2)c(C)n1` it is -0.258 (inactive).
Then `CCc1nc(CNc2cc(C(=O)NCc3ccccn3)cc(S(=O)(=O)N3CCCC3)c2)c(C)[nH]1`, with -0.302 (inactive); and `CC(C)CN1CC(OCc2cccc(F)c2)CN(C(=O)c2cccc(N3CCNC3=O)c2)CC1=O` (stereo unspecified), with -0.284 (inactive); and `Cn1nc(C(=O)N2CCCCCC2)c2c1CCC(NCc1ccc(C(F)(F)F)cc1)C2` (stereo unspecified), with -0.174 (inactive).
As to `Cc1cc(-c2cc3c(n(C)c2=O)CCN(Cc2ccc(Sc4nncn4C)o2)C3)ccc1F`, the z-score was -0.56 (inactive).
For the compound `CN(C)C(=O)c1nn(Cc2ccccc2)c2c1CN(C(=O)C1CC(=O)Nc3ccccc31)CC2` (stereo unspecified), the z-score is -0.404 (inactive).
Regarding `O=C(Oc1ccccc1)N1CCN2C(=O)[C@@H]3C[C@@H](O)CN3C(=O)[C@H]2C1`, the z-score is 1.95 (inactive).
Turning to `CCCCNC(=O)[C@@H]1C[C@H](CN2CCOCC2)CN(CCc2ccccc2)C1`, the z-score is 1.78 (inactive).
Turning to `CN(Cc1ccco1)C(=O)c1nn(C)c2c1CC(N1CCOc3ccc(Cl)cc3C1)CC2` (stereo unspecified), the z-score is -0.11 (inactive).
The figure for `Cc1ccc(C(C)CCN2CCc3c(c(C(=O)N4CCC(O)CC4)nn3CCc3ccccc3)C2)o1` (stereo unspecified) is -0.676 (inactive); for `COc1ccc(CN2C(=O)N(C)C3(CCN(Cc4cccn4-c4ccccn4)CC3)C2=O)cc1` it is -0.452 (inactive); for `COc1cc(CN2CC(=O)N(CC3CCOCC3)CC(OCc3ccccn3)C2)cc2c1OCO2` (stereo unspecified) it is -0.369.
For `O=c1c(-c2ccccc2Cl)cc2c(n1Cc1ccncc1)CCN(Cc1ccnc3ccccc13)C2`, the z-score is -0.09 (inactive).
On to `Cc1csc(-c2cc(C(=O)NCCC3CCCN3C)cc(S(=O)(=O)N3CCOCC3)c2)c1` (stereo unspecified), for which the z-score was 4.59 (active).
In the case of `Cc1ccnn1CCC(=O)N1CC(=O)N(CC(C)C)CC(OCc2ccccn2)C1` (stereo unspecified), the z-score was -0.157 (inactive).
As to `CC(C)CCNc1cc(C(=O)N[C@H]2CCCCNC2=O)cc(S(=O)(=O)NC(C)C)c1`, the z-score is -0.205 (inactive).
Regarding `Cc1ccc(-c2cc(C(=O)N3CCC[C@H]3CO)cc(S(=O)(=O)N3CCOCC3)c2)s1`, the z-score was -0.348 (inactive).
Take `COc1ccccc1C(=O)N1CCN2C(=O)[C@@H]3CSCN3C(=O)[C@H]2C1`: the z-score was -0.216 (inactive).
Take `Cn1nc(C(=O)NCc2cccnc2)c2c1CCN(Cc1ccc3c(c1)Cc1ccccc1-3)C2`: the z-score was -0.134 (inactive).
Consider `CC(C)N1CC(OCc2ccc(F)cc2)CN(C(=O)c2ccc(C#CC(C)(C)O)o2)CC1=O` (stereo unspecified), for which the z-score was -0.3 (inactive).
As to `COc1ccc(C(=O)N2CCN3C(=O)[C@H](COCc4ccccc4)NC(=O)[C@H]3C2)cc1`, the z-score was 1.06 (inactive).

For the origin of these results see PubChem BioAssay.
